# Residue numbers refer to the chain shown, from its start.
# Columns and labels:
# Assay in all cases: PBM; 200 nM protein, PBS
# Conditions in all cases: dsDNA, one strand shown
# [1] = target: T1, SIX6 (Homo sapiens, UniProt O95475 114-200, L167I)
# T1 sequence: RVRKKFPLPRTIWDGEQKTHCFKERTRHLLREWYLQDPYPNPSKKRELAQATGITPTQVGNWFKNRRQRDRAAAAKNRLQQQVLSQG
# [2] = target: T2, SIX6 (Homo sapiens, UniProt O95475 114-200, L143V)
# T2 sequence: T1 sequence with L30V, I54L
# [3] = target: T3, SIX6 (Homo sapiens, UniProt O95475 114-200, H141N)
# T3 sequence: T1 sequence with H28N, I54L
# [4] = target: T4, SIX6 (Homo sapiens, UniProt O95475 114-200, T165P)
# T4 sequence: T1 sequence with T52P, I54L
# [5] = target: T5, SIX6 (Homo sapiens, UniProt O95475 114-200, L167M)
# T5 sequence: T1 sequence with I54M
# [6] = target: T6, SIX6 (Homo sapiens, UniProt O95475 114-200, L143M)
# T6 sequence: T1 sequence with L30M, I54L
# [7] = target: T7, SIX6 (Homo sapiens, UniProt O95475 114-200, L143I)
# T7 sequence: T1 sequence with L30I, I54L
# [8] = target: T8, SIX6 (Homo sapiens, UniProt O95475 114-200, T165G)
# T8 sequence: T1 sequence with T52G, I54L
# [9] = target: T9, SIX6 (Homo sapiens, UniProt O95475 114-200, T139Q)
# T9 sequence: T1 sequence with T26Q, I54L
# [10] = target: T10, SIX6 (Homo sapiens, UniProt O95475 114-200, T165A)
# T10 sequence: T1 sequence with T52A, I54L
# [11] = target: T11, SIX6 (Homo sapiens, UniProt O95475 114-200, L167V)
# T11 sequence: T1 sequence with I54V
# [12] = target: T12, SIX6 (Homo sapiens, UniProt O95475 114-200)
# T12 sequence: T1 sequence with I54L
# [13] = target: T13, SIX6 (Homo sapiens, UniProt O95475 114-200, T165I)
# T13 sequence: T1 sequence with T52I, I54L
# [14] = target: NKX3-2 (Homo sapiens, UniProt P78367 192-278, P234S)
# [15] = target: NKX3-2 (Homo sapiens, UniProt P78367 192-278)
# Chain of NKX3-2 (Homo sapiens, UniProt P78367 192-278) (P78367 192-278): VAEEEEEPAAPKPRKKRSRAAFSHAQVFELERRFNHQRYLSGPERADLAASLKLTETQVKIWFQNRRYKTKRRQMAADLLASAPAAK
# Chain of NKX3-2 (Homo sapiens, UniProt P78367 192-278, P234S) (P78367 192-278 P234S): as the sequence (P78367 192-278) above, with P43S counted along it
Sequence,binding signal [1],binding signal [2],binding signal [3],binding signal [4],binding signal [5],binding signal [6],binding signal [7],binding signal [8],binding signal [9],binding signal [10],binding signal [11],binding signal [12],binding signal [13],binding signal [14],binding signal [15]
GAAAGCGC,"8.91 upbm affinity estimate (log intensity, higher = more binding, comparable within an allelic series)","8.99 upbm affinity estimate (log intensity, higher = more binding, comparable within an allelic series)","8.85 upbm affinity estimate (log intensity, higher = more binding, comparable within an allelic series)","9.04 upbm affinity estimate (log intensity, higher = more binding, comparable within an allelic series)","8.97 upbm affinity estimate (log intensity, higher = more binding, comparable within an allelic series)","8.96 upbm affinity estimate (log intensity, higher = more binding, comparable within an allelic series)","8.97 upbm affinity estimate (log intensity, higher = more binding, comparable within an allelic series)","9 upbm affinity estimate (log intensity, higher = more binding, comparable within an allelic series)","9 upbm affinity estimate (log intensity, higher = more binding, comparable within an allelic series)","9.02 upbm affinity estimate (log intensity, higher = more binding, comparable within an allelic series)","8.93 upbm affinity estimate (log intensity, higher = more binding, comparable within an allelic series)","8.96 upbm affinity estimate (log intensity, higher = more binding, comparable within an allelic series)","8.97 upbm affinity estimate (log intensity, higher = more binding, comparable within an allelic series)",,
AAGGCCGC,"8.93 upbm affinity estimate (log intensity, higher = more binding, comparable within an allelic series)","8.99 upbm affinity estimate (log intensity, higher = more binding, comparable within an allelic series)","8.93 upbm affinity estimate (log intensity, higher = more binding, comparable within an allelic series)","8.98 upbm affinity estimate (log intensity, higher = more binding, comparable within an allelic series)","8.92 upbm affinity estimate (log intensity, higher = more binding, comparable within an allelic series)","8.92 upbm affinity estimate (log intensity, higher = more binding, comparable within an allelic series)","8.97 upbm affinity estimate (log intensity, higher = more binding, comparable within an allelic series)","8.93 upbm affinity estimate (log intensity, higher = more binding, comparable within an allelic series)","8.96 upbm affinity estimate (log intensity, higher = more binding, comparable within an allelic series)","8.9 upbm affinity estimate (log intensity, higher = more binding, comparable within an allelic series)","8.89 upbm affinity estimate (log intensity, higher = more binding, comparable within an allelic series)","8.92 upbm affinity estimate (log intensity, higher = more binding, comparable within an allelic series)","8.95 upbm affinity estimate (log intensity, higher = more binding, comparable within an allelic series)","10.5 upbm affinity estimate (log intensity, higher = more binding, comparable within an allelic series)","10.6 upbm affinity estimate (log intensity, higher = more binding, comparable within an allelic series)"
GATACCGA,"10.5 upbm affinity estimate (log intensity, higher = more binding, comparable within an allelic series)","9.92 upbm affinity estimate (log intensity, higher = more binding, comparable within an allelic series)","10.4 upbm affinity estimate (log intensity, higher = more binding, comparable within an allelic series)","9.38 upbm affinity estimate (log intensity, higher = more binding, comparable within an allelic series)","10.1 upbm affinity estimate (log intensity, higher = more binding, comparable within an allelic series)",,"9.98 upbm affinity estimate (log intensity, higher = more binding, comparable within an allelic series)","10.6 upbm affinity estimate (log intensity, higher = more binding, comparable within an allelic series)","10.6 upbm affinity estimate (log intensity, higher = more binding, comparable within an allelic series)","10.5 upbm affinity estimate (log intensity, higher = more binding, comparable within an allelic series)",,"10.5 upbm affinity estimate (log intensity, higher = more binding, comparable within an allelic series)",,,
GCCGCGCA,"8.96 upbm affinity estimate (log intensity, higher = more binding, comparable within an allelic series)","8.97 upbm affinity estimate (log intensity, higher = more binding, comparable within an allelic series)","8.91 upbm affinity estimate (log intensity, higher = more binding, comparable within an allelic series)","8.97 upbm affinity estimate (log intensity, higher = more binding, comparable within an allelic series)","8.9 upbm affinity estimate (log intensity, higher = more binding, comparable within an allelic series)","8.97 upbm affinity estimate (log intensity, higher = more binding, comparable within an allelic series)","8.96 upbm affinity estimate (log intensity, higher = more binding, comparable within an allelic series)","8.81 upbm affinity estimate (log intensity, higher = more binding, comparable within an allelic series)","8.99 upbm affinity estimate (log intensity, higher = more binding, comparable within an allelic series)","8.86 upbm affinity estimate (log intensity, higher = more binding, comparable within an allelic series)","8.86 upbm affinity estimate (log intensity, higher = more binding, comparable within an allelic series)","8.91 upbm affinity estimate (log intensity, higher = more binding, comparable within an allelic series)","8.89 upbm affinity estimate (log intensity, higher = more binding, comparable within an allelic series)",,
GTGATATA,"11.3 upbm affinity estimate (log intensity, higher = more binding, comparable within an allelic series)","10.5 upbm affinity estimate (log intensity, higher = more binding, comparable within an allelic series)","11.3 upbm affinity estimate (log intensity, higher = more binding, comparable within an allelic series)","9.96 upbm affinity estimate (log intensity, higher = more binding, comparable within an allelic series)","11 upbm affinity estimate (log intensity, higher = more binding, comparable within an allelic series)","10.9 upbm affinity estimate (log intensity, higher = more binding, comparable within an allelic series)","10.4 upbm affinity estimate (log intensity, higher = more binding, comparable within an allelic series)","11.3 upbm affinity estimate (log intensity, higher = more binding, comparable within an allelic series)","11.1 upbm affinity estimate (log intensity, higher = more binding, comparable within an allelic series)","11.3 upbm affinity estimate (log intensity, higher = more binding, comparable within an allelic series)","11.1 upbm affinity estimate (log intensity, higher = more binding, comparable within an allelic series)","11.1 upbm affinity estimate (log intensity, higher = more binding, comparable within an allelic series)","11.2 upbm affinity estimate (log intensity, higher = more binding, comparable within an allelic series)",,

# — PMC11006913
